Laboratory results as given in PubChem BioAssay (NCATS).
Records with an inconclusive call do not appear. The source made the active and inactive calls. Unless noted, calls follow the shape of the full dose curve.

Columns and labels:
[1] = qHTS drug screen for cell cycle checkpoint inhibitors in PARPi-resistant BRCA-mutant ovarian cancer cell lines. (AID 1963452); conditions: PEO1/OlaR viability, CellTiter-Glo luminescence, 96 h, stronger effect = lower value
Procedure, shortened: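 PEO1, PEO4 and PEO1/OlaR ovarian cancer cells, 600 per well, exposed 96 h at 37C to a dilution series. Viability read by CellTiter-Glo luminescence, normalized to DMSO and empty wells; activity summarized as Z-AUC.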

[2] = KB-8-5-11 P-gp reporter qHTS against the NCATS DSHEA and TCM libraries (AID 1919977; active = well fitted curve in the direction sought with a large enough effect; also: 0% is about no effect); conditions: KB-8-5-11 cells; series mostly up to 26.1 µM
Procedure, shortened: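 Viability of drug-resistant KB-8-5-11 cells is measured by CellTiter-Glo luminescence following roughly 72 h treatment at 37C. Substances were titrated, with bortezomib as intraplate control.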

[3] = measured here: PEO1 parental Z-AUC

Row | SMILES | Z-AUC [1] | Z-AUC [1, 3] | Z-AUC ([1]; measured here: PEO4 Z-AUC) | outcome [2]
1 | O=c1cccc2n1CC1CNC[C@H]2C1 | 1.36 (inactive) | 1.98 | 1.69 | –
2 | CC(C)[C@]12O[C@H]1[C@@H]1O[C@]13[C@]1(O[C@H]1C[C@H]1C4=C(CC[C@@]13C)C(=O)OC4)[C@@H]2O | -2.76 (inactive) | -2.59 | -3.67 | –
3 | O=C1C=CC[C@@H]2[C@H]3CCCN4CCC[C@@H](CN12)[C@@H]34 | 0.0265 (inactive) | 1.52 | 0.946 | –
4 | CC1(N2CCC(n3c([C@@H]4CCCNC4)nc4ccccc43)CC2)CCCCCCC1 | 1.01 (inactive) | 0.227 | 0.462 | –
5 | CCNC(=O)CC1N=C(c2ccc(Cl)cc2)c2cc(OC)ccc2-n2c(C)nnc21 (stereo unspecified) | 0.242 (inactive) | 0.653 | 0.806 | –
6 | CCN1CCN(C(=O)Cc2ccc(Nc3ncc(F)c(Nc4ccc(C(=O)Nc5ccccc5Cl)cc4)n3)cc2)CC1 | 0.278 (inactive) | -0.415 | -1.09 | –
7 | O=C(N[C@@H](COc1ccc2[nH]c(=O)[nH]c2c1)c1ccccc1)c1cccn(Cc2ccc(F)c(F)c2)c1=O | -0.315 (inactive) | 0.00624 | 0.64 | –
8 | COCC1(CO)C(=O)C2CCN1CC2 (stereo unspecified) | 0.503 (inactive) | 0.336 | 0.128 | –
9 | COc1ccc(C(=O)c2c(C)n(CCN3CCOCC3)c3cc(I)ccc23)cc1 | -0.298 (inactive) | -0.515 | -0.461 | –
10 | CC1=C(C/C=C(\C)CCC[C@H](C)CCC[C@H](C)CCCC(C)C)C(=O)c2ccccc2C1=O | – | – | – | inactive
11 | O=C(O)CNC(=O)c1c(O)c2ccccc2n(Cc2ccccc2)c1=O | -0.292 (inactive) | 0.683 | 0.802 | –
